Values joined by “and” are separate entries in the source; they are usually repeats but may differ in a detail not shown here. Equal entries are not always repeated. Records with an inconclusive call do not appear. Active and inactive are the calls of the source. Unless noted, calls come from the whole dose curve; as a rule, active = well fitted curve in the direction sought with a large enough effect; inconclusive = small, poorly fitted or top-dose-only effect, or another doubt; inactive = no such curve, though single readings can be large; an effect the other way counts as inactive or inconclusive.
Key:
[1] = molecular target: Thioredoxin reductase 1, cytoplasmic (Rattus norvegicus) (UniProt O89049); assay: qHTS Assay for Substrates of Mammalian Selenoprotein Thioredoxin Reductase 1 (TrxR1) (AID 488772);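 note: NADPH fluorescence in the first read after selenite addition and not the 8 min delta; series mostly up to about 57 µM; 0% is about no effect; a drop in NADPH fluorescence below the no-compound background marks a TrxR1 substrate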
How it was run: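 Quantitative HTS in Tris-HCl buffer at pH 7.5 with EDTA and Tween-20, using rat TrxR1, 400 uM NADPH and 400 uM selenite (final). A fall in initial NADPH fluorescence relative to background marked substrate behaviour.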

[2] = molecular target: Thioredoxin reductase 1, cytoplasmic (Rattus norvegicus) (UniProt O89049); assay: qHTS Assay for Inhibitors of Mammalian Selenoprotein Thioredoxin Reductase 1 (TrxR1) (AID 488773); conditions: Potency: inhibition;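 note: drop in NADPH fluorescence over an 8 min run after selenite addition; series mostly up to about 57 µM; % is set by controls: 0 for no effect and ±100 for the full control effect; nearly all actives have a fitted effect of over 40% in size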
How it was run: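 Steps: enzyme (90 nM) plus NADPH (400 uM final), 5 min at ~22 deg C; compound added, 15 min; selenite (400 uM final) added; fluorescence followed for 8 min. Concentration-response curves derived from the normalized delta values.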

[3] = molecular target: Flap endonuclease 1 (Homo sapiens) (UniProt P39748); assay: qHTS Validation Assay for the Inhibitors of Human Flap endonuclease 1 (FEN1) (AID 488816); note: % is set by controls: 0 for no effect and ±100 for the full control effect
How it was run: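 FEN1, dispensed as a 10 nM reagent, was preincubated with pin-transferred compounds for 15 min at room temperature before substrate was added (50 nM final). Plates were read at 0 and 15 min, and a four-parameter Hill equation was fitted to the concentration-response data.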

[4] = molecular target: M-phase phosphoprotein 8 (Homo sapiens) (UniProt Q99549); assay: qHTS Validation Assay for Inhibitors for MPP8 Chromodomain Interactions with Methylated Histone Tails (AID 488949); note: nearly all actives have a fitted effect of over 55% in size; note: potency is the fitted concentration of half-maximal effect
How it was run: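 50 nM MPP8 + 50 nM b-H3K9me3 peptide, PBS pH 7.4/0.01% Tween-20, 30 min RT; + cpd 30 min RT; + AlphaScreen donor/Ni-chelate acceptor beads 10 ug/mL final, 30 min dark; luminescence read.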

[5] = molecular target: Chromobox protein homolog 1 (Homo sapiens) (UniProt P83916); assay: qHTS Validation Assay for Inhibitors of HP1-beta Chromodomain Interactions with Methylated Histone Tails (AID 488953); note: nearly all actives have a fitted effect of over 50% in size; note: potency is the fitted concentration of half-maximal effect
Sequence of Chromobox protein homolog 1 (Homo sapiens) (P83916 whole entry, looked up): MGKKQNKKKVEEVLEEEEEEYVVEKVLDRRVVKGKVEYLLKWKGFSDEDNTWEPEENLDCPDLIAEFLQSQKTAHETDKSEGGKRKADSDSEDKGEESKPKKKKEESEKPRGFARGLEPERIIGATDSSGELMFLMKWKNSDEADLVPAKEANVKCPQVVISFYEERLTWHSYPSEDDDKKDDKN
How it was run: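 HP1-beta (50 nM) was preincubated 30 min at room temperature with biotinylated H3(1-18)K9me3 peptide (50 nM) in PBS pH 7.4, 0.01% Tween-20, then with compounds 30 min. AlphaScreen signal was read after streptavidin donor/nickel chelate acceptor beads (10 ug/mL final).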

[6] = molecular target: Methanococcus maripaludis chaperonin (MmCpn) (UniProt Q6LX38); assay: High-Throughput Screening for Modulators of Cytosolic Chaperonin Activity: MmCpn Primary Screen (AID 488978);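 note: 50 nM MmCpn enzyme hydrolysing 30 µM ATP at 37 °C; 0% is about no effect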
Sequence of Methanococcus maripaludis chaperonin (MmCpn) (Q6LX38 1-543): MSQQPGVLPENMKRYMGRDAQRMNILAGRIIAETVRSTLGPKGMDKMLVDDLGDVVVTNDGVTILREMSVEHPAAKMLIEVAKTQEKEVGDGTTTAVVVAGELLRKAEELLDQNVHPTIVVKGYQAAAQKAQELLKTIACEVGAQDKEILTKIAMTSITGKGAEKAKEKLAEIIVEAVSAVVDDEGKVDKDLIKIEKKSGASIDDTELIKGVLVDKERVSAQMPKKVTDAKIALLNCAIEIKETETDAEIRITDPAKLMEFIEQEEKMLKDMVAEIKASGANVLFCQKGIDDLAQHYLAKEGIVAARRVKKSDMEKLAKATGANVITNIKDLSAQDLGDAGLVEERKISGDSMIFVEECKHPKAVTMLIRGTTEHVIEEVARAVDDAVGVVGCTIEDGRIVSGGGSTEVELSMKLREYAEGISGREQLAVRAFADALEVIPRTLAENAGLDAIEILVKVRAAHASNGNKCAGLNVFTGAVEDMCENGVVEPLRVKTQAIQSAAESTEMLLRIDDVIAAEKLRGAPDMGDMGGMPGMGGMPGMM
How it was run: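 Steps: chaperonin 50 nM final; add compound, 5 min RT; start with ATP, 30 uM final; hold 10 min at 37C; add ADP Transcreener HTRF reagent, 5 min; read ex 320, em 590 and 665 nm.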

[7] = molecular target: Thyrotropin receptor (Homo sapiens) (UniProt P16473); assay: qHTS Assay for Antagonists of the Thyroid Stimulating Hormone Receptor (AID 488980); note: series mostly up to about 58 µM; 0% is about no effect
Sequence of Thyrotropin receptor (Homo sapiens) (P16473 whole entry, looked up): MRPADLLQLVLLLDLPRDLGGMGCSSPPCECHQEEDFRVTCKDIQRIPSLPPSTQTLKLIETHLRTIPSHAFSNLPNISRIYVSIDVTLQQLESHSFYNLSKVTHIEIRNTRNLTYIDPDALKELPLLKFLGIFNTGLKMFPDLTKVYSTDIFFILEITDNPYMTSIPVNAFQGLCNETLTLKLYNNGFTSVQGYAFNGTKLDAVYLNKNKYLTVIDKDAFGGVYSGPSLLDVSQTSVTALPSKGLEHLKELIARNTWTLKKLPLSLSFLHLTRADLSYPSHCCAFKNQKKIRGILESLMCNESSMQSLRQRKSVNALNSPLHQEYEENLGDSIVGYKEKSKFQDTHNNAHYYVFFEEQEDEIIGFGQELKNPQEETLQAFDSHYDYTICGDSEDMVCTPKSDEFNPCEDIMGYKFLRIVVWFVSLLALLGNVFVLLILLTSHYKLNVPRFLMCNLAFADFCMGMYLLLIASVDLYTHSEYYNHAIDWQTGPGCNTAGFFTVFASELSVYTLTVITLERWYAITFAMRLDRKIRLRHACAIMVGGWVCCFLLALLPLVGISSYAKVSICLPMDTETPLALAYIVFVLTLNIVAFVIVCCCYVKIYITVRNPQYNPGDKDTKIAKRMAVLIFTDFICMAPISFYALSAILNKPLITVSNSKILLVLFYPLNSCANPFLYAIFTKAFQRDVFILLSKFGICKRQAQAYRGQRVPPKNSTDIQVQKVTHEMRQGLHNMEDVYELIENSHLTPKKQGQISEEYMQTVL
How it was run: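 Readout is cAMP by HTRF competition between cellular cAMP and cAMP-d2 for a cryptate-labelled antibody. Antagonism was assessed in TSHR-transfected HEK293 cells stimulated with 4 nM TSH (EC80, final) in the presence of RO 20-1724.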

[8] = molecular target: D(1A) dopamine receptor (Homo sapiens) (UniProt P21728); assay: HTS Assay for Allosteric Agonists of the Human D1 Dopamine Receptor: Primary Screen for Agonists (AID 488981); note: 0% is about no effect
How it was run: (§1)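 Tetracycline-induced HEK293 T-REx cells force-coupled to calcium signalling were incubated overnight at 30 C and dye-loaded at room temperature. Calcium flux over 180 s after compound addition flagged agonists; a further 180 s read after EC20 dopamine flagged potentiators.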

[9] = molecular target: D(1A) dopamine receptor (Homo sapiens) (UniProt P21728); assay: HTS Assay for Allosteric Agonists of the Human D1 Dopamine Receptor: Primary Screen for Potentiators (AID 488982); note: 0% is about no effect
How it was run: as §1

[10] = Validation screen for small molecules that induce genotoxicity in human embryonic kidney (HEK293T) cells expressing luciferase-tagged ELG1 (AID 493106); note: potency is the fitted concentration of half-maximal effect
How it was run: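 HEK293T cells expressing luciferase-tagged ELG1 were exposed to compound or DMSO vehicle for 16 hr at 37 °C, 5% CO2. Genotoxic stress raises ELG1 levels, so increased luciferase signal after ONE-Glo addition and 30 min at room temperature marks hits.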

[11] = molecular target: ATPase family AAA domain-containing protein 5 (Homo sapiens) (UniProt Q96QE3); assay: Validation screen for small molecules that inhibit ELG1-dependent DNA repair in human embryonic kidney (HEK293T) cells expressing luciferase-tagged ELG1 (AID 493107);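 note: cells co-treated with the DNA-damaging agent 5-fluorouridine alongside compound; series mostly up to about 46 µM; % is set by controls: 0 for no effect and ±100 for the full control effect; inhibitors lower the ELG1-luciferase luminescence signal; nearly all actives have a fitted effect of over 70% in size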
Sequence of ATPase family AAA domain-containing protein 5 (Homo sapiens) (Q96QE3 whole entry, looked up, the tested form may be a part): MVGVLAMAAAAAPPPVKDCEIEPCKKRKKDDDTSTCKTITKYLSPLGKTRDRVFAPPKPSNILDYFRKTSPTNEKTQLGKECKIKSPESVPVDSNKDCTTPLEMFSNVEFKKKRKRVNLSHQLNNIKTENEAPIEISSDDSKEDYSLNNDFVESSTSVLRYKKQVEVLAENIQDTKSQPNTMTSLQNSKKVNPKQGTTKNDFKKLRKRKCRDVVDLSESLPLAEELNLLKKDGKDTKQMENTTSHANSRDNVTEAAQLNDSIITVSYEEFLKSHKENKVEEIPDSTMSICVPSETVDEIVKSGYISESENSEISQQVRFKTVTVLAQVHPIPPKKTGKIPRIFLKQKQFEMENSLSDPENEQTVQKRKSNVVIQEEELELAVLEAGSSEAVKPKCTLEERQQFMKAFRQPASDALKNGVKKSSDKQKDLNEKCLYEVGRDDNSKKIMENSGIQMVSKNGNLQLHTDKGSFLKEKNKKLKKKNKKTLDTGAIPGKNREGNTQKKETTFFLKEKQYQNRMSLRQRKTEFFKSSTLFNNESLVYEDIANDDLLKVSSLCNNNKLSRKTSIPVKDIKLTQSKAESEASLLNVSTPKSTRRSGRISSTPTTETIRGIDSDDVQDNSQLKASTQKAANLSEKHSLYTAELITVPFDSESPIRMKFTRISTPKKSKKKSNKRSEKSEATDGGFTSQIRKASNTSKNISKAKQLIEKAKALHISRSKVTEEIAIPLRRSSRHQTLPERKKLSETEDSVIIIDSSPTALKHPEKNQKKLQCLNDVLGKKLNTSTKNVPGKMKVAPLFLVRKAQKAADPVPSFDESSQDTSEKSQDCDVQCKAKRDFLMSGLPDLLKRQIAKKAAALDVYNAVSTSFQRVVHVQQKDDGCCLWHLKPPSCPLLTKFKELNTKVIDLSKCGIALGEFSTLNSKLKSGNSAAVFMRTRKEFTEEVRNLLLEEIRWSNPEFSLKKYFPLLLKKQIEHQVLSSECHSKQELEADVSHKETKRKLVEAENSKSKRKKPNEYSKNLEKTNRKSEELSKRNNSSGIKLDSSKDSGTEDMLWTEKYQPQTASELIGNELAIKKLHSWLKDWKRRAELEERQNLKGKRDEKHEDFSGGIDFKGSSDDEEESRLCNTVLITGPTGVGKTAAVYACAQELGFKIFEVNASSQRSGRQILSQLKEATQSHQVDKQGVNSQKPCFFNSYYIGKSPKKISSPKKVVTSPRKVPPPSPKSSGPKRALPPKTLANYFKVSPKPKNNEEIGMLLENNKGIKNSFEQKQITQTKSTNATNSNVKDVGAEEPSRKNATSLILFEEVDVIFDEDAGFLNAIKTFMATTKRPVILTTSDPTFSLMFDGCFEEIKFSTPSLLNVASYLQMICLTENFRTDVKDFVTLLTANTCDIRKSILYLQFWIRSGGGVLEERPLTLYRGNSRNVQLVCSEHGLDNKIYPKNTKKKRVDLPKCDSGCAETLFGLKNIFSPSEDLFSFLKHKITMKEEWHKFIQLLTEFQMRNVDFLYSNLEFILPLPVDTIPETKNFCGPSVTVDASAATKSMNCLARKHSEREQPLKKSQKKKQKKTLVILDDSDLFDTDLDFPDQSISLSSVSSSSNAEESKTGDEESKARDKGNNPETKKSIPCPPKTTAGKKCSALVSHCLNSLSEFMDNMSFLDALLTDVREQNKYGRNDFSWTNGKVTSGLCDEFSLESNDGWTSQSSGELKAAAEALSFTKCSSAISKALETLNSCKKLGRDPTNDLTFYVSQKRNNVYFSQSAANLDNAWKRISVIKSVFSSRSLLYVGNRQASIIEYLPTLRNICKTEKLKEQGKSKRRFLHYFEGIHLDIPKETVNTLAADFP
How it was run: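 HEK293T cells expressing luciferase-tagged ELG1 were co-treated with 5-fluorouridine and compound or DMSO for 16 hr at 37 °C, 5% CO2. Luciferase activity was then read with ONE-Glo after 30 min at room temperature; suppressed signal indicates blocked ELG1 function.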

[12] = qHTS for Inhibitors of Cell Surface uPA Generation: Validation Assay (AID 493164);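 note: RAW 264.7 macrophage cells exposed to compound for 18 h; 0% is about no effect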
How it was run: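 RAW 264.7, 4000 cells/well, o/n plating; cpd 7-pt 1:5 dilution 2.45 nM–38.3 uM final; 18 h, 37 C/5% CO2; ATP-Lite, 5 s luminescence exposure.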

[13] = molecular target: Galactokinase (Homo sapiens) (UniProt P51570); assay: qHTS Validation Assay for Inhibitors of Human Galactokinase (GALK) (AID 493189); note: 0% is about no effect
Sequence of Galactokinase (Homo sapiens) (P51570 whole entry, looked up): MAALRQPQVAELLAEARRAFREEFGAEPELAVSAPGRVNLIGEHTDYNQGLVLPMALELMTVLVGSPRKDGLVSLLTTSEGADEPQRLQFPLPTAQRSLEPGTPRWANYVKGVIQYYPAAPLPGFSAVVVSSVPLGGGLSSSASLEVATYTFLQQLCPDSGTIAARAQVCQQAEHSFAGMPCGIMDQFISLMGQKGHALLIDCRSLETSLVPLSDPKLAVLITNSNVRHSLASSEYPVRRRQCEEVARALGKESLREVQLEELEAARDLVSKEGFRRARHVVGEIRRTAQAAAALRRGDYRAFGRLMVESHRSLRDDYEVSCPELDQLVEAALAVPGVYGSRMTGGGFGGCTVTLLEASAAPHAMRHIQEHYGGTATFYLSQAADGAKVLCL
How it was run: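 5 nM GALK / 100 uM galactose / 35 uM ATP, 20 mM HEPES pH8.0, 5 mM MgCl2, 60 mM NaCl, 1 mM DTT, 0.01% BSA (final). RT 1 h; Kinase-Glo Plus luminescence.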

[14] = molecular target: Transient receptor potential cation channel subfamily V member 1 (Homo sapiens) (UniProt Q8NER1); assay: HTS Assay for Compounds that Act as Enhancers of the Vanilloid Receptor 1 (AID 488979); note: 0% is about no effect
Sequence of Transient receptor potential cation channel subfamily V member 1 (Homo sapiens) (Q8NER1 whole entry, looked up): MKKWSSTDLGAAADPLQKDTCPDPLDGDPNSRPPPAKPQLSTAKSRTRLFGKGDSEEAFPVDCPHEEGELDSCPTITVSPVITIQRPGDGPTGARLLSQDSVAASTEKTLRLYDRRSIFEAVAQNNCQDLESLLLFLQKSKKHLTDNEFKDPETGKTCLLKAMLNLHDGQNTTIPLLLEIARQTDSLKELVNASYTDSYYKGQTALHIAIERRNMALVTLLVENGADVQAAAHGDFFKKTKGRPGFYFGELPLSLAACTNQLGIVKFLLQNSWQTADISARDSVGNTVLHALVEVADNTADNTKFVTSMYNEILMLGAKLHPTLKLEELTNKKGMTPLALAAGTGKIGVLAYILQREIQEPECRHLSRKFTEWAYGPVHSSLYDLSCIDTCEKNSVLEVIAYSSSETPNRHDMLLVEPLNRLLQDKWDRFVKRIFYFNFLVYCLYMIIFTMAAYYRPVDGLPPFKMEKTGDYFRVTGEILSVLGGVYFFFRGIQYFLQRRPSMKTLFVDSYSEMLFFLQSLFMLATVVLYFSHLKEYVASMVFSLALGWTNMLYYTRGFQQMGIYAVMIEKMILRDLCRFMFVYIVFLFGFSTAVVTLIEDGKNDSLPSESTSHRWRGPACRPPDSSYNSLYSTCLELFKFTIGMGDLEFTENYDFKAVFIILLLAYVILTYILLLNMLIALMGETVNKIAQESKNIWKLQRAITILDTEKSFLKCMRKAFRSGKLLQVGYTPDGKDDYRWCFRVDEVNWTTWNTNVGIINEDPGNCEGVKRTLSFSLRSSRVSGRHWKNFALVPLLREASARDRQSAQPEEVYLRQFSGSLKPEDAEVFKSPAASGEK
How it was run: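 TRPV1-expressing cells loaded with Fluo-8 calcium dye; compounds added and calcium influx read kinetically for 3 min (agonist phase), then capsaicin at EC20 added and read 2 min more for enhancement. Fluorescence ex 480/em 520 nm.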

[15] = molecular target: D(1A) dopamine receptor (Homo sapiens) (UniProt P21728); assay: HTS Assay for Allosteric Agonists of the Human D1 Dopamine Receptor: Primary Screen for Antagonists (AID 488983);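 note: calcium flux response to an EC80 dopamine challenge measured with no-wash dye; % is set by controls: 0 for no effect and ±100 for the full control effect; nearly all actives have a fitted effect of over 65% in size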
How it was run: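 Tetracycline-induced HEK293 T-REx cells expressing force-coupled D1 were plated overnight at 30 C, dye-loaded for calcium, and read kinetically. Compounds were pinned in, then an EC80 dopamine challenge followed after 180 s to reveal antagonism.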

[16] = molecular target: ATP-dependent 6-phosphofructokinase (Trypanosoma brucei brucei) (UniProt O15648); assay: qHTS Assay to Find Inhibitors of T. brucei phosphofructokinase: hit validation (AID 492961);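 note: luminescence reports ADP formed as PFK phosphorylates fructose-6-phosphate with ATP; series mostly up to about 51 µM; % is set by controls: 0 for no effect and ±100 for the full control effect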
How it was run: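 Percent activity derived from corrected luminescence, normalized between 0x and 1x enzyme controls, then fitted to concentration-response curves. Conditions: 1.25 nM PFK, 0.1 mM ATP, 0.5 mM F6P, 45 min RT.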

[17] = molecular target: Thyrotropin-releasing hormone receptor (Homo sapiens) (UniProt P34981); assay: qHTS for Small Molecule Agonists and Allosteric Enhancers of Human TRH Receptor: Validation Screen for Agonists (AID 493127;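 active = calcium activation more than 3 SD above the typical response in the agonist read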;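 note: intracellular calcium rise by fluo-8 fluorescence before TRH EC20 addition; 0% is about no effect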); conditions: TRH receptor agonist cell assay; at 2 µM; stronger effect = higher value
Sequence of Thyrotropin-releasing hormone receptor (Homo sapiens) (P34981 whole entry, looked up): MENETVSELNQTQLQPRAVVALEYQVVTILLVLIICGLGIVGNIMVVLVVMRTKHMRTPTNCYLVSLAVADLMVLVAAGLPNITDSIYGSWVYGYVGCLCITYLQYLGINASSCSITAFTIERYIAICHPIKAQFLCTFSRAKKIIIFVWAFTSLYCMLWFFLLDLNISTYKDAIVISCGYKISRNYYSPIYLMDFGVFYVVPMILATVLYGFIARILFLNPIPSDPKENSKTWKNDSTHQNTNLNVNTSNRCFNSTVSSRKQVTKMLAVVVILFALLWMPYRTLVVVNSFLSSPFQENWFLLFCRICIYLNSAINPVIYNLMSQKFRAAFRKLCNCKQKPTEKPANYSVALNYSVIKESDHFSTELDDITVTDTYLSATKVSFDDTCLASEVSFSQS
How it was run: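 TRHR-expressing cells were plated overnight in serum-containing medium, then loaded with fluo-8 calcium dye at room temperature for 30 min–1.5 h. After a 10 s baseline, compound was pin-transferred and calcium fluorescence (ex 480/em 530) read kinetically for agonist response.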

[18] = Nrf2 qHTS screen for inhibitors: Validation (AID 493153; active = well fitted inhibition curve with a large enough effect in the main read-out, with a control signal flat, not every such curve was filed as active); conditions: Potency: luciferase luminescence; viability change: measured here: cytotoxicity max response
How it was run: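 A549 cells carrying an ARE-driven firefly luciferase reporter, in 5% FBS OPTI-MEM, were treated with compounds in concentration-response for 18-24 h at 37°C. Viability was read by CellTiter-Fluor fluorescence, then Nrf2 activity by luciferase luminescence.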

[19] = Validation screen for small molecules that induce DNA re-replication in SW480 colon adenocarcinoma cells (AID 504364); note: 0% is about no effect
How it was run: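 SW480 cells seeded at 250 per well were exposed to compound or DMSO for 48 hr at 37 C, 5% CO2, then stained with Hoechst for 40 min. DNA content per nucleus was imaged (405 nm ex, 500-530 nm em).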

CN1CCN(CCCN2c3ccccc3Sc3ccc(Cl)cc32)CC1
inactive: outcome [1] | Potency [2] | Potency [3] | outcome [6] | outcome [7] | Potency [8] | Potency [9] | Potency [10] | Potency [11] | outcome [12] | Potency [13]
active: Potency [4] 25.1 µM and 15 µM | Potency [5] 31.6 µM

CN(C)c1nc(N(C)C)nc(N(C)C)n1
inactive: outcome [1] | Potency [2] | Potency [3] | Potency [4] | Potency [5] | outcome [6] | outcome [14] | outcome [7] | Potency [8] | Potency [9] | Potency [15] | Potency [16] | Potency [10] | activation [17] 0.188% | Potency [18] | outcome [12] | Potency [13] | Potency [19]
0%: viability change [18]

O=c1c(-c2ccc(O)cc2)coc2cc(O)cc(O)c12
-6.66%: viability change [18]
active: Potency [10] 9.2 µM
inactive: outcome [1] | Potency [2] | Potency [3] | Potency [4] | Potency [5] | outcome [6] | outcome [14] | outcome [7] | Potency [8] | Potency [9] | Potency [15] | Potency [18] | outcome [12] | Potency [13] | Potency [19]

Cn1cnc2c1c(=O)[nH]c(=O)n2C
inactive: outcome [1] | Potency [2] | Potency [3] | Potency [4] | Potency [5] | outcome [6] | outcome [14] | outcome [7] | Potency [8] | Potency [9] | Potency [15] | Potency [10] | Potency [11] | activation [17] 0.562% | Potency [18] | outcome [12] | Potency [13] | Potency [19]
-9.08%: viability change [18]

COc1nc(C)nc(Cl)c1NC1=NCCN1
inactive: outcome [1] | Potency [2] | Potency [3] | Potency [4] | Potency [5] | outcome [6] | outcome [14] | outcome [7] | Potency [8] | Potency [9] | Potency [15] | Potency [16] | Potency [10] | activation [17] 0.688% | Potency [18] | outcome [12] | Potency [13] | Potency [19]
4.38%: viability change [18]

NCCS(=O)(=O)O
inactive: outcome [1] | Potency [2] | Potency [3] | Potency [4] | Potency [5] | outcome [6] | outcome [14] | outcome [7] | Potency [8] | Potency [9] | Potency [15] | Potency [10] | Potency [11] | activation [17] 1.12% | Potency [18] | outcome [12] | Potency [13] | Potency [19]
-6.75%: viability change [18]

NS(=O)(=O)c1cc2c(cc1Cl)NCNS2(=O)=O
inactive: outcome [1] | Potency [2] | Potency [3] | Potency [4] | Potency [5] | outcome [6] | outcome [14] | outcome [7] | Potency [8] | Potency [9] | Potency [15] | Potency [10] | activation [17] 0.938% | Potency [18] | outcome [12] | Potency [13] | Potency [19]
-1.09%: viability change [18]
